The source of these data is PubChem BioAssay AID687014 (The Scripps Research Institute Molecular Screening Center, 2013).

Molecules are shown by their SMILES. In all, about 370,000 compounds went through this assay and about 6,800 (1.8%) were called active.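 How the source made its calls: active means activation above a cutoff set at the mean of all screened compounds plus 3 SD (cut at about 10% in these data); inactive means the rest.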 The entries come from a sample that favours actives as a whole.

For this experiment, the system named is Nuclear hormone receptor DAF-12 (Heterodera glycines), GAL4 fusion. The experiment can be described thus: hgDAF-12 GAL4 fusion reporter activation – cell-based, luminescence, HEK293, UAS-luciferase, primary screen (AID 687014).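 Further: 0% = DMSO wells and 100% = sodium butyrate wells.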 To be noted: HEK293 GAL4-hgDAF12 UAS-luciferase reporter, agonist luminescence; at 6.8 µM; hits give high values; normalized to butyrate control.
For the compound `C[C@H]1[C@H](c2ccccc2)Oc2cc(Br)ccc2S(=O)(=O)N1Cc1cccc(F)c1`, the activation was -2.03% (inactive).
Take `Cc1ccc(S(=O)(=O)N(C)c2ccc(OCC(=O)OCC(=O)N(CC#N)c3ccccc3)cc2)cc1`: the activation is -0.04% (inactive).
On to `Cc1ccccc1N1CC(c2nc3ccccc3[nH]2)CC1=O` (stereo not given), for which the activation was 0.19% (inactive).
Under `COC(=O)c1cc2c(N)c(C(=O)c3ccc(Cl)cc3)sc2nc1C(OC)OC` stands -0.74% (inactive).
Turning to `Cc1ccc(C(=O)NC(=S)Nc2ccccc2C)cc1`, the activation was 12.1% (active).
Take `Cn1c(SCC(=O)NC2CCCCC2)nnc1-c1cc2ccccc2o1`: the activation was 4.2% (inactive).
Regarding `COc1cc(OC)cc(-c2nc(=S)n3ccsc3n2)c1`, the activation was 2.26% (inactive).
In the case of `O=C(COc1cccc(-n2cnnn2)c1)NCCC1=CCCCC1`, the activation is -1.74% (inactive).
On to `CCCCNc1cccc2c1S(=O)(=O)N[C@@H](C)CO2`, for which the activation is 0.24% (inactive).
To `OCC[C@H]1C[C@@H](O)[C@H](O)[C@]2(OCCCc3ccccc32)O1` belongs -1.3% (inactive); to `Cc1cc(OC(=O)c2ccccc2Cl)ccc1N1C(=O)CCC1=O`, 1.41% (inactive).
Under `Cc1cc(C)nc(NC(=S)N2CCN(c3ccc(C(F)(F)F)cn3)CC2)c1` stands -6.42% (inactive); under `Fc1ccc2cnc(-c3ccccc3)cc2c1`, 15.4% (active); under `O=C(Oc1ccc([N+](=O)[O-])cc1)c1ccc2ccccc2n1`, 3.74% (inactive).
Under `CN[C@H]1C[C@H]2c3cc(N4CCOCC4)ccc3CCN2C[C@H]1[C@H](C)O` stands -0.47% (inactive); under `CCS(=O)(=O)c1ccc2oc(SCC(=O)N3c4ccccc4CC3C)nc2c1` (stereo not given), -2.27% (inactive).
As for `Cc1ccc(NC(=O)C(=O)NCC2CCN(C(=O)c3cccc([N+](=O)[O-])c3)CC2)cc1`, the activation is 1.22% (inactive).
Consider `N#Cc1ccc(OCCCN2CCC(C(O)(c3ccccc3)c3ccccc3)CC2)c(F)c1`, for which the activation was 0.54% (inactive).
To `CCN(c1cccc(C)c1)S(=O)(=O)c1ccc(-c2coc(C)n2)cc1` belongs -2.39% (inactive); to `COc1ccc(C(=O)O/N=C(\N)c2ccccn2)cc1[N+](=O)[O-]`, 17.4% (active); to `COc1cc(N/C=C2\CC(=O)NC(C)=C2C#N)cc(OC)c1OC`, -2.99% (inactive).
On to `CC(NC(=O)C(=O)N/N=C/c1ccc(Cl)cc1)c1ccccc1` (stereo not given), for which the activation is -4.35% (inactive).
Under `Cc1ccccc1C(=O)N[C@H](C(=O)N1CCC[C@H]1C(=O)NCc1ccccc1)C(C)C` stands -1.35% (inactive); under `CCOC(=O)C(=O)N(Cc1ccccc1)c1ccccc1C(=O)Nc1cc(OC)ccc1OC`, -2.17% (inactive); under `O=S(=O)(Nc1ccccc1Cl)c1cccc2nsnc12`, -1.42% (inactive).
